Compound activity from PubChem.
PLK1 PBD block: inhibitors of human PLK1 polo-box domain binding; P53350; Plk1 PBD binding of FITC phosphopeptide, fluorescence polarization; Potency, µM, for inactives: max response, negative = inhibition, usual class: inhibitors; hit rate 2.8% among 360,000; AID 720504; further: series mostly up to about 57 µM; on the % scale 0 is the no-effect control and ±100 the full control effect; nearly all actives have a fitted effect of over 65% in size
VDR inhibitor: vitamin D3 receptor (human) inhibition; P11473; VDR-SRC2-3 peptide fluorescence polarization, 2 h; hit rate 0.93% among 400,000; Potency, µM, for inactives: max response, negative = inhibition, most hits filed as inhibitors; AID 504847; further: on the % scale 0 is the no-effect control and ±100 the full control effect
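Signal is fluorescence polarization, reporting how far test compounds block the interaction of VDR with the SRC2-3 coregulator peptide after a 2 h room-temperature incubation.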
G9a inh: G9a (human) methyltransferase inhibition. Q96KQ7. G9a H3K9 monomethylation, AlphaScreen, 2 h. Potency, µM (series often up to 102 µM), without a hit: at the highest dose activity, negative = inhibition, usual class: inhibitors. hit rate 8.8% among 350,000. AID 504332; further: on the % scale 0 is the no-effect control and ±100 the full control effect; nearly all actives have a fitted effect of over 75% in size
Target sequence (Q96KQ7 913-1193 limits assumed): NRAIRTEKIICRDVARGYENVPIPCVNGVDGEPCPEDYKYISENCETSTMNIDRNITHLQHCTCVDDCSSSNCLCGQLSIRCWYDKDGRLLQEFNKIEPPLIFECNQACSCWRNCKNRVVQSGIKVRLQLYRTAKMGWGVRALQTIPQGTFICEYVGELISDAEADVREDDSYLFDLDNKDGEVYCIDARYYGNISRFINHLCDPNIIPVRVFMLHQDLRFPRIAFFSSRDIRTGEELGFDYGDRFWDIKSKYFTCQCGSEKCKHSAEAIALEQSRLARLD
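AlphaScreen detection with an anti-monomethyl H3K9 antibody quantified product after a 2 h room-temperature reaction containing 500 nM biotinylated H3K9 peptide, 20 µM SAM and 20 nM enzyme, which had been preincubated 15 min with compound.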
HP1b chromo inh: HP1-beta chromodomain-methylated histone interaction inhibition; P83916; AlphaScreen HP1-beta / biotin-H3K9me3 peptide binding; Potency, µM (doses to about 114 µM), without a hit: at the top dose activity change, negative = inhibition, usual class: inhibitors; hit rate 0.56% among 390,000; AID 540317; further: nearly all actives have a fitted effect of over 70% in size
Target sequence (P83916 whole entry, looked up): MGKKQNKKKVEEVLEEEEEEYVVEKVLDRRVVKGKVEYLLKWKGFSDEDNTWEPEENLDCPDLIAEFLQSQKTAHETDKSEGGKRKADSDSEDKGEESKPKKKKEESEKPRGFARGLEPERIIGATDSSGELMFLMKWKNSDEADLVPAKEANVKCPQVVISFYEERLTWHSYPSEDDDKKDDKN
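Compound inhibition of the preformed complex between 50 nM HP1-beta and 50 nM biotinylated H3K9me3 peptide was read by AlphaScreen. Buffer was PBS pH 7.4 with 0.01% Tween-20. Incubations ran 30 min at room temperature, with 10 ug/mL donor/acceptor beads.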
BAZ2B inh: BAZ2B (human) inhibition. Q9UIF8. AlphaScreen BAZ2B-H3K14Ac peptide displacement. Potency, µM (series often up to 114 µM), for the others: at the highest dose activity change, negative = inhibition, hits mostly inhibitors. hit rate 4.4% among 360,000. AID 504333; further: on the % scale 0 is the no-effect control and ±100 the full control effect; nearly all actives have a fitted effect of over 60% in size
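Complex of BAZ2B and biotin-H3K14Ac (50 nM apiece) forms over 30 min at RT, then faces library compounds up to 110 uM for another 30 min; AlphaScreen beads added, 20 min dark incubation, luminescence read.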
JMJD2A Tudor: inhibitors of human JMJD2A Tudor domain. AlphaScreen JMJD2A-Tudor / H3K4me3 peptide binding. Potency, µM (highest dose often 114 µM), without a hit: at the highest dose activity change, negative = inhibition, most hits filed as inhibitors. hit rate 4.4% among 390,000; further: on the % scale 0 is the no-effect control and ±100 the full control effect; nearly all actives have a fitted effect of over 50% in size
The depositor's hits bear a star; ? = inconclusive; · = not tested or not shown; [ ] = dose if it differs, or a comment. Compounds with a hit are over-represented: about 11% of the library has one in this group of screens. The call rests on the fitted dose curve; in most records, active means well fitted curve in the direction sought with a large enough effect; inconclusive means small, poorly fitted or top-dose-only effect, or another doubt; inactive means no such curve, though single readings can be large; an effect the other way counts as inactive or inconclusive. Potency means the concentration at half of the fitted maximal effect.

SMILES	PLK1 PBD block	VDR inhibitor	G9a inh	HP1b chromo inh	BAZ2B inh	JMJD2A Tudor
CCCS(=O)(=O)N1CCN(Cc2ccccc2OCC)CC1	-3%	-5%	?	?	?	2.8µM*
CCc1cccc(OCCn2ccnc2)c1	-11%	-14%	8.9µM*	?	50µM*	11µM*
CC(C)Cn1c(=O)c2ccccc2n2c(-c3ccc(Br)cc3)nnc12	·	8%	-47%[59 µM]	-13%	-33%	?
COc1ccc(-n2c(COc3ccccc3)nnc2SCC(N)=O)cc1	-6%	3%	45µM*	48%	-4%	-32%
Cc1ccc2[nH]cc(/C=C/c3cc[n+](C)cc3)c2c1	61%	-7%	45µM*	-25%	-12%	-15%
CC(C)COc1ccc2[nH]c3c(c2c1)CCCC3=O	-7%	5%	4%	11%	?	-14%
O=C(Nc1cccnc1)c1cccc(-c2cc3ccccc3oc2=O)c1	-18%	-2%	-1%	26%	?	-27%
N/C(=N\O)c1ccc(NC(=O)c2ccc(Br)o2)cc1	15µM*	?	-31%[12.7 µM]	?	3%	?
CCn1c(CCn2c3ccccc3c3ccccc32)n[nH]c1=S	-4%	-20%	22µM*	47%	?	-21%
COc1cccc(N2C(=O)N(CC(=O)NCc3cccc(OC)c3OC)c3ccccc3S2(=O)=O)c1	·	9%	6%[59 µM]	47%	0%	-5%
Cc1ccc(NC(=O)CSc2nnc(-c3cccnc3)o2)c(C)c1	?	-12%	45µM*	33%	3%	-14%
CCC(c1nnc(SC(C)C(=O)NC2CC2)n1-c1ccc(OC)cc1)N(C)C (stereo unspecified)	0%	-8%	5%[59 µM]	18%	-2%	-7%
COc1cccc(-c2nnc(-c3ccc(C)o3)o2)c1	-3%	-1%	13µM*	30%	-4%	-16%
Cc1cccc2sc(N(CCCN(C)C)C(=O)COc3ccc(Cl)cc3)nc12	-2%	0%	50µM*	10%	·	-26%
CC1(C)CCC[C@@](C)([C@H]2CC[C@]3(C)[C@@H]2[C@H](O)C[C@@H]2[C@@]4(C)CC[C@H](O)C(C)(C)[C@@H]4[C@@H](O)C[C@]23C)O1	·	7%	15%[59 µM]	·	·	·
C#CCOCCOCCOCCNc1nc(N2CCN(C(=O)[C@H](CCC(=O)O)n3cc(C(N)Cc4ccc(O)cc4)nn3)CC2)nc(N2CCN(C(=O)[C@H](CCC(=O)O)n3cc(C(N)[C@H](C)CC)nn3)CC2)n1 (stereo partly specified)	0%	-25%	-127%[59 µM]	21%	40µM*	25µM*
COc1ccccc1C(=O)Nc1cccc(OCc2cc(=O)n3c4c(sc3n2)CCCC4)c1	·	2%	8%[59 µM]	34%	-3%	-9%
CC(C)N1C(=O)S/C(=C/c2ccc3c(c2)n(C)c(=O)n3C)C1=O	-2%	-9%	6%[59 µM]	6%	12%	-22%
Cc1ccc(NC(=O)COC(=O)c2ccn(C)n2)cc1	-7%	-9%	?	-5%	-2%	-13%
CC1=C(C(=O)Nc2cccnc2)C(c2cccc(F)c2)n2nc(SCc3ccccc3F)nc2N1 (stereo unspecified)	·	-15%	-5%[59 µM]	19%	?	-13%
C[C@H](NC(=O)[C@@H]1Cc2ccccc2CN1)C(=O)NCC1CCCO1 (stereo partly specified)	30µM*	-19%	40µM*	19%	-4%	?
O=C(CCCN1C(=O)CSc2ncccc21)N1CCN(Cc2ccccc2)CC1	-3%	13%	35µM*	71%	-1%	-6%
Cc1cc(C)c(NC(=O)CCCn2c(=O)oc3ccccc32)c(C)c1	-12%	4%	22%[12.7 µM]	20%	-1%	-2%
Cc1cccc(N2CCN(Cc3oc(CO)cc(=O)c3O)CC2)c1C	0%	27%	5%[12.7 µM]	25%	-37%	?
COc1ccc(/C(C)=N/Nc2ccccc2Cl)c(O)c1	-5%	-5%	1µM*	-18%	?	?
O=C(CCC1N=C2c3ccccc3N=C(SCc3ccc(Cl)cc3)N2C1=O)NC1CCCCC1 (stereo unspecified)	·	-4%	4%[59 µM]	11%	-1%	-19%
S=c1[nH]nc([C@@H]2C[C@H]2c2ccccc2)n1-c1ccccc1	-8%	-19%	2µM*	-5%	-9%	18µM*
Cc1ccc(C)c(S(=O)(=O)Nc2ccc(O)c(Sc3ncn[nH]3)c2)c1	?	-4%	45µM*	11%	-7%	-18%[11.4 µM]
